High-throughput results deposited in PubChem BioAssay by The Scripps Research Institute Molecular Screening Center.
TEAD-YAP inh – TEAD-YAP interaction inhibition; HEK-TIYL cells, TEAD-Gal4/YAP UAS-luciferase luminescence; inhibition, % at 9.12 µM; 1.4% of 640,000 active; AID 1259422; in the data active = inhibition above about 32%
FBW7 activator – activators of human E3 ligase FBW7. 0.13% of 650,000 active. AlphaScreen FBW7–phospho-cyclin E peptide binding, activator screen. normalized activity (activation), % at 26.1 µM. Q969H0; in the data active = normalized activity above about 1.9%;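 also: purified mutant Fbw7 with reduced substrate affinity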
Target sequence (Q969H0 whole entry, looked up): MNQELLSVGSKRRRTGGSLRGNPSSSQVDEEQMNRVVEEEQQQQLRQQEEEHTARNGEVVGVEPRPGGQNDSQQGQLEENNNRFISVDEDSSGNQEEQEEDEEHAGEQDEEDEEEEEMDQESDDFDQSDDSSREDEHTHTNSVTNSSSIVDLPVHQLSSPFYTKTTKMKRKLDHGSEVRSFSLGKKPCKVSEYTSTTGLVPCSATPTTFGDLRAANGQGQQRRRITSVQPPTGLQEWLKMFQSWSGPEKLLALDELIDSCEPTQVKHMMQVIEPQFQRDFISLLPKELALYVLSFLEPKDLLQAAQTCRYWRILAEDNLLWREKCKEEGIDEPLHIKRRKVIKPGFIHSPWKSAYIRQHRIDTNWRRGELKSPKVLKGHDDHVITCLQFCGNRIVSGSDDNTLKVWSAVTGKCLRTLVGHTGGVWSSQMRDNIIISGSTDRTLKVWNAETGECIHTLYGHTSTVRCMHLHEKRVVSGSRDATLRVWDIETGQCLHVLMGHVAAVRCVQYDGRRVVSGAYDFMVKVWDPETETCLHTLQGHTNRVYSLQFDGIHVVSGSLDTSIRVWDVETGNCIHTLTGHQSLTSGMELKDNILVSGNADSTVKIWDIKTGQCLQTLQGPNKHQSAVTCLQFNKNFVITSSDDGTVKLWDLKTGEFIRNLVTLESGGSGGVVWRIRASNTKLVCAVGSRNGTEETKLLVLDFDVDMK
GPR151 activ – human GPR151 activation | 1% of 650,000 active | activation, % at 11.2 µM | AID 1508602 | Q8TDV0 | PathHunter beta-arrestin GPR151 cells, luminescence; in the data active = activation above about 4.9%
MITF primary – inhibitors of human MITF; O75030; AlphaScreen MITF homodimerization, bead proximity signal; inhibition, % at 2.6 µM; 0.91% of 650,000 active; AID 1259374; in the data active = inhibition above about 50%
Large screens that a line does not name were inactive. This is a sample that favours compounds with a hit; in the whole collection about 3.5% have one here.

CC(C)C[C@H]1NC(=O)[C@@H]2C[C@H](NC(=O)c3cccc(Br)c3)CN2C1=O	none
CC(C)n1cnc2c(NCc3nc4ccccc4[nH]3)nc(Nc3ccc4ncccc4c3)nc21	TEAD-YAP inh 40.5
O=c1ncn(C2OC(CO)C(O)C2O)c(=O)[nH]1 (configuration not stated)	TEAD-YAP inh 74
CS(=O)(=O)Cc1cccc(-c2ccnc(Nc3ccc(-n4ccnn4)cc3)n2)c1	TEAD-YAP inh 41
CCn1c2ccccc2c2cc(CN3CCN(S(=O)(=O)c4ccc(F)cc4)CC3)ccc21	none
O=C(NCc1cccnc1)/C(=C\c1cccc(Oc2ccccc2)c1)S(=O)(=O)c1ccccc1	TEAD-YAP inh 82
Cc1ccc(S(=O)(=O)N2CCCc3ccccc32)cc1C	none
CC(C)CCN1C(=O)c2cccc3c(N)ccc(c23)C1=O	FBW7 activator 2.1
COc1cccc2cc(-c3nc4ccccc4s3)c(=O)oc12	TEAD-YAP inh 72.3
Cc1cc(C(=O)COC(=O)c2ccc(O)cc2O)c(C)n1-c1ccccc1	TEAD-YAP inh 64
CCN1\C(=C/C=C(C)/C=C/c2sc3ccccc3[n+]2CC)Sc2ccccc21	TEAD-YAP inh 66, FBW7 activator 11
O=C(c1ccc(F)cc1)C1CCN(C(=S)NCc2ccco2)CC1	none
COC(=O)c1ccc(C2C3=C(CC(c4cccs4)CC3=O)Nc3ccccc3N2C(=O)c2ccccc2)cc1 (configuration not stated)	none
O=C(/C=C/c1cccs1)NCC1CCN(C(=O)/C=C/c2cccs2)CC1	none
CC(=O)Nc1sc2c(c1C(c1ccccc1F)N1CCOCC1)CCCC2 (configuration not stated)	none
COc1cc(Nc2nccn3c(-c4ccc(F)cc4)cnc23)cc(OC)c1OC	TEAD-YAP inh 51
Cc1cc(C(=O)N/N=C/c2cc([N+](=O)[O-])ccc2O)c2ccccc2n1	MITF primary 102
CCOc1cc([N+](=O)[O-])cc(/C=N/NC(=O)COc2c(C)ccc(C)c2C)c1O	none
O=C(O)CCC(=O)N1CCC2(CC1)OCc1cc(F)ccc1O2	none
CCN(CC)c1ncnc2c1cnn2-c1cccc(C)c1	TEAD-YAP inh 60
CN1CCN(C(c2ccc(N(C)C)cc2)c2nnnn2Cc2ccc3c(c2)OCO3)CC1 (configuration not stated)	none
O=C(N/N=C/c1ccc(O)cc1O)c1nn(Cc2ccccc2)c(=O)c2ccccc12	TEAD-YAP inh 64.2
OCCNCc1ccc(Cl)cc1	none
O=C(c1ccccc1Sc1ccccc1[N+](=O)[O-])N1CCCC1	none
O=C1NN(c2ccc(I)cc2)C(=O)/C1=C\c1ccccc1O	MITF primary 53.6
Cc1ccc(C(=O)Nc2cc(-c3nc4cc(C(C)C)ccc4o3)ccc2Cl)cc1	none
CCN1C(=O)/C(=C\c2ccc(C#N)cc2)SC1=S	none
CCN(CC)CCNC1CCN(c2ccc(NC(=O)c3cccc(Cl)c3)cc2)CC1	none
Cc1cc(N)n(-c2ccccc2Cl)n1	none
COc1cccc(-n2c(SCC(=O)N3CCN(c4ccccc4OC)CC3)nc3n[nH]c(C)c3c2=N)c1	TEAD-YAP inh 42.7
O=C(NCCN1CCOCC1)c1cccc(-n2cc(NS(=O)(=O)Cc3ccccc3)cn2)c1	none
CC(=O)N(C1=C(N2CCOCC2)C(=O)c2ccccc2C1=O)c1ccccc1	TEAD-YAP inh 64
COCCn1c(SCC(=O)N2CCc3ccccc32)nnc1-c1ccccc1	none
Cc1ccnc(NC(=O)CCC(=O)N(CC(=O)NCCc2ccccc2)C2CCCC2)c1	none
CCn1cnc2c(Nc3ccc(C)cc3C)ncnc21	none
C=C(C)CN1CCN(c2nc(N3CCN(C)CC3)c3ccccc3n2)CC1	none
Cc1nc(C)n(-c2ccc(Nc3ncc4ccc(-c5cnn(C)c5)nc4n3)cc2)n1	TEAD-YAP inh 72
COc1ccc(C(=O)CSc2ncnc3sccc23)c(OC)c1	none
CN1CCN(c2ncn(-c3ccc(Nc4ncc(F)c(-c5cccc(N6CCOCC6)c5)n4)cc3)n2)CC1	TEAD-YAP inh 62
Clc1nc(N2CCOCC2)nc(N(c2ccccc2)c2ccccc2)n1	none
Cc1ccc(N2CCn3c(SCC(=O)Nc4ccccc4F)nnc32)cc1	none
O=C(N/N=C\c1ccc(O)cc1)c1ccccn1	TEAD-YAP inh 42
Cc1[nH]n(-c2ccccc2)c(=O)c1/C=N/NC(=O)C1COc2ccccc2O1 (configuration not stated)	TEAD-YAP inh 35.6
CCn1c(-c2ccc(OC)cc2)csc1=Nc1ccc(NC(C)=O)cc1	TEAD-YAP inh 65
N#Cc1ccc(NC(=O)Nc2ccc3c(c2)OCC(=O)N3Cc2ccccc2)cc1	none
CC(C)Oc1ccc(C(CC(=O)O)c2ccccc2)cc1 (configuration not stated)	none
COc1cc(Nc2nc(Nc3cnccn3)nc3c2ncn3-c2ccsc2)cc(OC)c1OC	TEAD-YAP inh 38
COc1cccc(/C=C2/NC(=S)NC2=O)c1O	TEAD-YAP inh 41.2
CCCOc1ccc(S(=O)(=O)N2CCC(C(=O)OCC)CC2)c2ccccc12	none
COc1cc(C(=O)N/N=C2/CCCc3ccccc32)cc(OC)c1OC	TEAD-YAP inh 60
Oc1ccc(/C=N/Nc2ccc(Cl)nn2)c(O)c1O	MITF primary 103
O=C(Nc1cccc(F)c1)c1cccn(OCc2ccccc2F)c1=O	none
CCOc1cccc2c1OC(c1ccc(C(=O)OC)cc1)N1N=C(c3ccc(F)cc3)CC21 (configuration not stated)	none
Cc1ccccc1N(C)S(=O)(=O)c1nnc(NC(=O)c2ccccc2F)s1	none
CC(=O)O[C@H]1C(=O)[C@@]2(C)[C@H]([C@H](OC(=O)c3ccccc3)[C@]3(O)C[C@H](OC(=O)[C@H](O)[C@@H](NC(=O)c4ccccc4)c4ccccc4)C(C)=C1C3(C)C)[C@]1(OC(C)=O)CO[C@@H]1C[C@@H]2O	TEAD-YAP inh 63.6
NC(=S)N/N=C/c1c(O)ccc2ccccc12	MITF primary 78
Cc1c(C(=O)N2CCCCC2)sc2nc[nH]c(=O)c12	none
Oc1ccc(CN2CCN(c3ccccc3)CC2)c2cccnc12	none
O=C(NC1CCCC1)c1c(O)c2c([nH]c1=O)CCCC2	none
COc1ccc(CCNc2nc(Nc3ccccc3)nc3nc[nH]c23)cc1	none
Cc1c(NS(=O)(=O)c2ccc3c(c2)CCC(=O)N3)c(=O)n(-c2ccccc2)n1C	none
COC(=O)c1cnc(Nc2ccc(OC)c(Cl)c2)c2ccccc12	FBW7 activator 2.4
COc1cccc(C2Oc3c(OC)cccc3C3CC(c4ccc(C)o4)=NN32)c1 (configuration not stated)	TEAD-YAP inh 37.6
OCCCNc1ccc2ncc(-c3ccc(Oc4ccccc4)cc3)n2n1	TEAD-YAP inh 49.5
Cc1ccc2oc(-c3cc(N)ccc3O)nc2c1	none
COc1cc(Br)cc2c1OC(c1ccc3c(c1)OCO3)C([N+](=O)[O-])=C2 (configuration not stated)	none
CN(C)c1cccc(Nc2ccnc3c(-c4cccc(O)c4)cnn23)c1	TEAD-YAP inh 65.0
CC(C)Oc1ccccc1/C=C(\C#N)C(=O)NCCc1ccccc1	TEAD-YAP inh 50.0
CCOC(=O)c1ccc(NS(=O)(=O)c2c[nH]c3ccc([N+](=O)[O-])cc23)cc1	none
Oc1ccccc1C(=S)N1CCOCC1	none
